Data as given in the supplement of paper PMC13380429.

Test system: Vero E6 infected with SARS-CoV-2
Test: inhibition of SARS-CoV-2 cytopathic effect; higher = more antiviral protection, active = above 15
Conditions: 48 h

Measured: inhibition of SARS-CoV-2 cytopathic effect

Oc1cccc(-c2nc(N3CCOCC3)c3oc4ncccc4c3n2)c1
inactive: 1 nM -0.17% | 8.33 nM 0.46% | 100 nM -0.59% | 833.33 nM -6.22% | 10000 nM -7.96%

CCN(C(C)=O)c1cccc(-c2ccnc3c(C#N)cnn23)c1
inactive: 1 nM -0.78% | 8.33 nM -1.57% | 100 nM -2.79% | 833.33 nM -0.59% | 10000 nM -0.53%

COC(=O)c1ccccc1O [methyl-salicylate]
inactive: 1 nM 0.7% | 8.33 nM 2.86% | 100 nM 2.42% | 833.33 nM -0.42% | 10000 nM -3.74%

CC(C)=CCc1c(O)cc(O)c2c(=O)c(O)c(-c3ccc(C(F)(F)F)cc3)oc12
inactive: 1 nM 2.04% | 8.33 nM 1.52% | 100 nM 3.93% | 833.33 nM 2.83% | 10000 nM 2.95%

O=c1[nH]c(CCl)nc2sc3c(c12)CCCC3
inactive: 1 nM -1.17% | 8.33 nM -1.84% | 100 nM -1.12% | 833.33 nM 0.17% | 10000 nM 12.3%

CC(C)CCNC(=O)[C@H](CC(C)C)NC(=O)[C@H]1O[C@@H]1C(=O)O [loxistatin-acid]
inactive: 1 nM -1.03% | 8.33 nM -1.05% | 100 nM -0.89% | 833.33 nM 0.62% | 10000 nM 2.74%

CN(C)c1cccc(Oc2cnc(Nc3cccc(O)c3)nc2)c1
inactive: 1 nM -2.69% | 8.33 nM 0.57% | 100 nM -1.76% | 833.33 nM 2.09% | 10000 nM -3.69%

Cc1cc(NS(=O)(=O)c2ccc(N)cc2)no1 [sulfamethoxazole]
inactive: 1 nM 2.98% | 8.33 nM 0.81% | 100 nM 0.9% | 833.33 nM 0.68% | 10000 nM 0.81%

CC(C)(C)C(=O)C(Oc1ccc(Cl)cc1)n1ccnc1 (stereo not given) [climbazole]
inactive: 1 nM -1.08% | 8.33 nM 1.03% | 100 nM -1.59% | 833.33 nM -1.58% | 10000 nM 0.15%

Nc1ccc(C(=O)NCC(=O)O)cc1 [4-aminohippuric-acid]
inactive: 1 nM -2.16% | 8.33 nM -0.24% | 100 nM -0.14% | 833.33 nM 0.71% | 10000 nM -1.9%

CCOc1ccc(Cc2cc([C@]34OC[C@](CO)(O3)[C@@H](O)[C@H](O)[C@H]4O)ccc2Cl)cc1 [ertugliflozin]
inactive: 1 nM -4.37% | 8.33 nM -4.65% | 100 nM -2.3% | 833.33 nM -0.17% | 10000 nM 0.59%

CCCCCCCCCCCC[N+](C)(C)CCOc1ccccc1 [domiphen]
inactive: 1 nM -2.49% | 8.33 nM -1.64% | 100 nM 0.17% | 833.33 nM 0.26% | 10000 nM -8.43%

CCCC[C@H](NC(C)=O)C(=O)N[C@H]1CC(=O)NCCCC[C@@H](C(=O)O)NC(=O)[C@H](Cc2c[nH]c3ccccc23)NC(=O)[C@H](CCCNC(=N)N)NC(=O)[C@@H](Cc2ccccc2)NC(=O)[C@H](Cc2c[nH]cn2)NC1=O [bremelanotide]
inactive: 1 nM 1.27% | 8.33 nM -1.82% | 100 nM -0.14% | 833.33 nM -2.33% | 10000 nM 0.21%

O=C(CC(c1ccccc1)c1ccccc1)N1CCN(C(c2ccccc2)c2ccccc2)CC1
inactive: 1 nM -0.56% | 8.33 nM -1.82% | 100 nM -3.93% | 833.33 nM 1.53% | 10000 nM 3.27%

COC1(C[S@@+]([O-])c2ccccc2)CCN(CCc2c[nH]c3ccc(F)cc23)CC1
inactive: 1 nM 1.49% | 8.33 nM 4.84% | 100 nM 3.16% | 833.33 nM 1.05% | 10000 nM -2.13%

COCC1(CO)C(=O)C2CCN1CC2 (stereo not given)
inactive: 1 nM -1.69% | 8.33 nM -1.26% | 100 nM -0.44% | 833.33 nM -0.13% | 10000 nM 4.84%

CNc1ncc2cc(-c3cc(NC(=O)NCCC(C)(C)C)c(F)cc3C)c(C)nc2n1
inactive: 1 nM 0.87% | 8.33 nM 1.85% | 100 nM 5.54% | 833.33 nM -4.43% | 10000 nM -8.15%

CC(C)c1nc(CN(C)C(=O)N[C@H](C(=O)N[C@@H](Cc2ccccc2)C[C@H](O)[C@H](Cc2ccccc2)NC(=O)OCc2cncs2)C(C)C)cs1 [Ritonavir]
inactive: 1 nM 0.39% | 8.33 nM 1.47% | 100 nM 0.46% | 833.33 nM 1.28% | 10000 nM -1.6%
